# In the library only some 2.3% were active in any assay of this set; here they are far more common.
# CHRM1 antagonist: antagonists of human M1 muscarinic receptor; P11229; CHO-K1 hM1, Fluo-8 calcium fluorescence, ACh EC80 antagonist; inhibition, % at 3 µM; 360,000 compounds, 1.3% hits; AID 588852;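 active means percent inhibition above its own plate's cutoff, namely the mean of that plate's compound wells plus 3 SD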;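 further: peak over basal fluorescence ratio during 140 s after agonist addition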
# Target sequence (P11229 whole entry, looked up): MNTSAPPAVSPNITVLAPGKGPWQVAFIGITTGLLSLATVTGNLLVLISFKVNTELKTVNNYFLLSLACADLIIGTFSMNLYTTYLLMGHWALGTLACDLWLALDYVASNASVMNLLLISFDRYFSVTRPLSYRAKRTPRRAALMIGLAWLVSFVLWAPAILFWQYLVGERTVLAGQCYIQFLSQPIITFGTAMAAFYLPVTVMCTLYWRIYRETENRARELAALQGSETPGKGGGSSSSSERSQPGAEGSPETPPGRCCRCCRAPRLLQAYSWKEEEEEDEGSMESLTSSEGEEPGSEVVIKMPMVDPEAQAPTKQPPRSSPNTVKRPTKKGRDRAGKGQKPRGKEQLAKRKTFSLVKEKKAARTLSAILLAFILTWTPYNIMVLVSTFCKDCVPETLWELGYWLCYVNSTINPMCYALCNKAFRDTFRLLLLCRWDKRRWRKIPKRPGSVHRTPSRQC
# M1 ag: activates human CHRM1 receptor; AID 588814; activation, % at 3 µM; 360,000 compounds, 0.33% hits; P11229; CHO-K1 hM1, Fluo-8 calcium fluorescence, agonist mode; 0% DMSO, 100% acetylcholine EC100;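 active means activation above the run's mean compound activation plus 3 SD, cut at about 16% in these data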;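 further: peak over basal fluorescence ratio within a 140 s kinetic read after compound addition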
# CHO-K1 Ca antag: counter-screen for M1 antagonists: effect in parental CHO-K1 cells; ATP-induced calcium, Fluo-8 fluorescence; inhibition, % at 3 µM; 360,000 compounds, 0.6% hits; AID 602250;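 active means inhibition above a per-plate cutoff, the plate's mean sample inhibition plus 3 SD, cut at about 24% in these data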
# M1 PAM: positive allosteric modulators of human M1 muscarinic receptor; CHO-K1 hM1, Fluo-8 calcium fluorescence, ACh EC20; 0% = ACh EC20, 100% = maximal ACh; activation, % at 3 µM; 360,000 compounds, 0.088% hits; in the data active means activation above about 19%, passing the limit was not always enough
# CHO-K1 Ca ag: M1 agonist counterscreen hit in parental CHO-K1 cells; activation, % at 3 µM; 360,000 compounds, 0.48% hits; Fluo-8 calcium fluorescence; scaled to maximal ATP response, vehicle zero; in the data active means activation above about 15%;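 further: untransfected CHO-K1 host cells lacking M1 receptor as counterscreen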
# CHO-K1 Ca PAM: nonselective activator or artifact in parental CHO-K1 calcium assay | activation, % at 3 µM | ATP EC20, Fluo-8 calcium fluorescence; 0% at ATP EC20, 100% at ATP max | 360,000 compounds, 0.02% hits | AID 602247;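 active means activation above the run cutoff, the mean activation of all test compounds plus 3 SD, cut at about 40% in these data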;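 further: peak over basal fluorescence ratio in a 140 s read after ATP addition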
# Hits are given with their value; 0 = inactive; - = no result shown.
SMILES,CHRM1 antagonist,M1 ag,CHO-K1 Ca antag,M1 PAM,CHO-K1 Ca ag,CHO-K1 Ca PAM
CN(C)Cc1ccccc1Sc1ccc(O)cc1O,0,18.3,0,0,0,0
CC(=O)Nc1ccc(NC(=O)Cn2cnc3c(nnn3Cc3ccc(F)cc3)c2=O)cc1,0,16,0,0,0,0
CCc1ccc(C(CNC(=O)c2ccc3c(=O)n(-c4ccccc4F)c(=S)[nH]c3c2)N(C)C)cc1 (centres undefined),37,0,0,0,0,0
COc1ccc(S(=O)(=O)N2CCc3ccccc32)cc1C(=O)O,0,0,0,0,0,0
COc1ccc(N2CC(NC(=O)Nc3ccccc3)CC2=O)cc1 (centres undefined),0,0,0,0,15.3,0
COc1ccc(NC(=O)CSc2nnc(-c3ccoc3C)n2CC2CCCO2)cc1 (centres undefined),27,0,0,0,0,0
COc1cc(OC)cc(C(=O)NC(=S)NNC(=O)[C@H]2C[C@@H]2c2ccccc2)c1,0,43,0,0,0,0
O=S(=O)(NCC(c1ccc2c(c1)OCO2)N1CCN(c2ccccc2)CC1)c1ccccc1 (centres undefined),0,0,0,0,0,0
COc1ccc(CNc2ncc(-c3ccc(F)cc3)n2C)c2ccccc12,0,0,0,0,0,0
Fc1c(CSC(=S)N2CCOCC2)cccc1CSC(=S)N1CCOCC1,0,0,0,0,16,0
Cc1cccc([C@@H]2[C@@H]3C(=O)N(Cc4ccccc4)C(=O)[C@@H]3[C@]3(CC(C)C)C(=O)N(c4cccc(F)c4)C(=O)N23)c1,0,0,0,0,0,0
COc1ccc(CCNc2ncnc3sccc23)cc1OC,40,0,34,0,17,0
CC(=O)Nc1cc2c(cc1Cl)-c1ccccc1C2,0,0,25.7,0,0,0
CCc1nc2ccc(C(=O)Nc3cccc(OC)c3)cn2c1N(CC)CCOC,0,0,0,0,0,0
COCCn1c(CN2CCN(c3ccc(OC)cc3)CC2)nc2c1c(=O)n(C)c(=O)n2C,0,0,0,0,0,0
COc1cccc(-c2nn(C)c3sc(C(=O)N4CCOCC4)cc23)c1,0,0,0,0,0,0
COc1ccccc1C(=O)OCCc1ccccc1,0,0,0,0,0,0
CCCCCCOC(=O)Nc1ccc(S(=O)(=O)Nc2cccc([N+](=O)[O-])c2)cc1,0,0,0,0,0,0
CCCCCCCN1C(N(C)C)=NC[C@@H]1Cc1ccccc1,0,0,0,0,0,0
COc1ccc(C(=O)c2cn(-c3cccc(Br)c3)nc2C(C)=O)cc1,0,0,0,0,0,0
CCOC(=O)N/N=C(/c1ccccc1)C1CCCCC1,0,0,0,0,0,0
COc1ccc(-c2cc(C(=O)N3CCN(c4ccccn4)CC3)c3ccccc3n2)cc1,30,0,0,0,0,0
Cc1ccc(S(=O)(=O)Nc2cc(=O)[nH]c(SCc3ccc(Cl)cc3)n2)cc1,0,39,0,0,0,0
COc1ccccc1CN1CC(C(=O)N(C)Cc2ccc(C)o2)CCC1=O (centres undefined),0,0,0,0,0,0
Cc1ccc(NC(=O)CN2CCc3cc4c(cc3C2C)OCCCO4)cc1C (centres undefined),0,0,0,0,0,0
SMILES,CHRM1 antagonist,M1 ag,CHO-K1 Ca antag,M1 PAM,CHO-K1 Ca ag,CHO-K1 Ca PAM
CCN=C1SC(CC(=O)Nc2ccc(C(F)(F)F)cc2)C(=O)N1CC (centres undefined),33,0,0,0,0,0
CC(Sc1nnc(-c2ccccc2F)n1C)C(=O)NC1CCCCC1 (centres undefined),0,0,0,0,0,0
CSc1cccc(NC(N)=O)c1,0,0,0,0,0,0
COCc1cc(C)nc(SCC[N+](C)(C)CC(=O)c2ccccc2)c1C#N,0,0,0,0,0,0
CC1CCN(CCNC(=O)C2CCN(S(=O)(=O)c3cccc4nsnc34)CC2)CC1,0,0,0,0,0,0
Cc1csc2ncnc(N3CCN(S(=O)(=O)c4cccc(C(F)(F)F)c4)CC3)c12,46.5,0,25.7,0,0,0
CC(C)OC(=O)c1c2c(n3ccccc13)C(=O)c1ccccc1C2=O,0,0,0,0,18,0
CN(C)S(=O)(=O)c1cccc(NC(=O)c2ccc(COc3ccccc3)cc2)c1,38.6,0,29.7,0,18.4,0
CCOc1ccc(NS(=O)(=O)c2ccc(C(=O)NCC3(N(C)C)CCCCC3)cc2)cc1,0,0,0,0,19,0
O=C(NCCc1ccc(F)cc1)C(=O)NCC1CCCN1S(=O)(=O)c1ccccc1 (centres undefined),27,0,0,0,0,0
CCC(CC)C(=O)Nc1ccc(Sc2ccc([N+](=O)[O-])cc2)cc1,35,0,0,0,0,0
CCn1c(SCc2ccccc2)nc2c1c(=O)[nH]c(=O)n2C,0,0,0,0,0,0
CCOC(=O)c1oc2c(O)c(O)ccc2c(=O)c1-c1nncn1-c1ccccc1,0,0,0,0,0,0
CCc1ccc(NC(=O)COC(=O)c2nc3nc(C)cc(C)n3n2)cc1,0,0,0,0,0,0
COc1cc(NC(=O)C2(C)CCCN2C)cc(OC)c1OC (centres undefined),0,0,28.0,0,0,0
Cc1ccc(N/N=C(\C#N)C(N)=S)c(C)c1,0,0,0,0,0,0
COc1ccc(NC(=O)[C@@H]2[C@@H]3C(=O)N(C4CCCCC4)C(=O)[C@@H]3C3c4ccccc4C=CN32)cc1 (some centres undefined),25,65,0,0,0,0
CC(C)c1cccc(C(C)C)c1OCCCCN1CCCC1,33.2,0,0,0,0,0
O=C(CSc1nnc(CNC(=O)c2cccs2)o1)NC1CCCCC1,0,0,25,0,0,0
CCn1c(SCC(=O)Nc2ccc3c(c2)OCO3)nc2c(c1=O)SC(C)C2 (centres undefined),0,0,0,0,0,0
Cc1cc(C(=O)CCC(=O)N2CCN(c3ccccc3)CC2)c(C)s1,0,0,0,0,0,0
CCOC(=O)c1[nH]c2ccc(C(=O)OC)cc2c1C(=O)OCC,0,0,25,0,0,0
CC(C)CCOc1ccc(C(=O)NCC(c2ccco2)N(C)C)cc1 (centres undefined),28,0,0,0,0,0
COc1ccc(N2CC(O)(c3ccc(OC(F)F)cc3)[N+]3=C2CCCC3)cc1 (centres undefined),42,0,0,0,0,0
O=C(CN1C(=O)c2ccccc2C1=O)Nc1ccc(S(=O)(=O)N2CCOCC2)cc1,0,0,0,0,0,0
COc1ccccc1Nc1nc(N)nc(CN2CCN(Cc3ccc4c(c3)OCO4)CC2)n1,0,0,0,0,0,0
O=C(c1nn(Cc2ccccc2)c(=O)c2ccccc12)N1CCN(C/C=C/c2ccccc2)CC1,95,0,0,0,0,0
